# The list is not random: actives were taken first. Their share in the collection is about 1.3%.
# GALR2 antag: GALR2 antagonists in receptor-expressing cells, primary screen; Galanin receptor type 2 (Homo sapiens), O43603; antagonist mode; inhibition, % at 4 µM; 140,000 tested, 0.39% active; AID 828, 2007;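 further: cells stimulated with galanin 1-16 at roughly its EC80; 0% = agonist challenge control and 100% = basal control without agonist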
# Target sequence (O43603 whole entry, looked up): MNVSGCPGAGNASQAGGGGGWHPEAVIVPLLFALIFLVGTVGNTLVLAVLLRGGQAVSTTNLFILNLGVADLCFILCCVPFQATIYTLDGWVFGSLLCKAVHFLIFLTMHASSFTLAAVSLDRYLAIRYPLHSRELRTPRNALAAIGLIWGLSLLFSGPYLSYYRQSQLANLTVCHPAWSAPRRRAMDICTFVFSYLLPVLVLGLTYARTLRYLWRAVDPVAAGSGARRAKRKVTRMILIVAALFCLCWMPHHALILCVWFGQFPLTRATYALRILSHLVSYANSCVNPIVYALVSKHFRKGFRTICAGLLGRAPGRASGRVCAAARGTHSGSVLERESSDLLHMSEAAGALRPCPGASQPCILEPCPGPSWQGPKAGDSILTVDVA
# GALR2 ag: GALR2 receptor agonists, primary screen, cell-based; activation, % (no concentration beside the values); Galanin receptor type 2 (Homo sapiens), O43603; GALR2-expressing cells, agonist activation read-out; 140,000 tested, 0.48% active; in the data active means activation above about 5%, passing the limit was not always enough;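 further: 0% = vehicle buffer wells and 100% = reference agonist at full effect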
# S1P2 antag: human S1P2 receptor antagonists, primary screen, cell-based | Sphingosine 1-phosphate receptor 2 (Homo sapiens), O95136 | cell-based S1P2 antagonist assay, inhibition at 5 uM | inhibition, % at 5 µM | 97,000 tested, 0.21% active; in the data active means inhibition above about 45%;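 further: CRE beta-lactamase reporter cells expressing human S1P2 stimulated with S1P; 0% = agonist at EC80 alone and 100% = agonist plus reference antagonist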
# Phagocyt inh: inhibitors of macrophage phagocytosis, primary screen, imaging, J774A.1 cells, IgG beads. J774A.1 macrophage IgG-bead phagocytosis. inhibition, % at 5 µM. 110,000 tested, 0.07% active;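 active means inhibition above the mean of the plate negative controls plus 5 SD, cut at about 13% in these data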;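 further: phagocytic index as fraction of beads internalized from green versus red external bead signal; plate controls were DMSO negative control for no effect and cytochalasin-D positive control for full effect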
# S1P2 ag: S1P2 receptor agonists, primary screen, cell-based; Sphingosine 1-phosphate receptor 2 (Homo sapiens), O95136; S1P2-expressing cell line, agonist reporter read-out; activation, % at 4.5 µM; 97,000 tested, 0.46% active; AID 729, 2007; in the data active means activation above about 16%;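 further: 0% = vehicle low control and 100% = maximal reference agonist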
# GALR2 blk conf: GALR2 antagonists, retest of hits, confirmation, cell-based. 480 tested, 60% active. shares compounds with GALR2 antag. inhibition, % at 4 µM. GALR2-expressing cells, antagonist mode, inhibition. AID 866, 2007;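 further: cells stimulated with galanin at about its EC80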
# BLA inhib ctr: inhibitors of NFAT-driven beta-lactamase reporter, confirmation, counter-screen for GALR2 antagonist project, CHO NFAT-bla cells, FRET readout; inhibition, % at 4.2 µM; 480 tested, 36% active; thapsigargin-stimulated; shares compounds with GALR2 antag;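 active means inhibition above the mean inhibition across tested compounds plus 3 SD, cut at about 27% in these data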;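 further: 0% = 500 nM thapsigargin stimulated wells and 100% = unstimulated BSA only wells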
# Starred values were filed as active, the others as inactive; . = no result given. Unless noted, no stated cut-off is given here; in the data, active means inhibition above about 27%; inactive means the rest.
SMILES,GALR2 antag,GALR2 ag,S1P2 antag,Phagocyt inh,S1P2 ag,GALR2 blk conf,BLA inhib ctr
CC1=C(C)/C(=N\OS(=O)(=O)c2ccc(C)cc2)C=CC1=O,85.2*,-0.7,.,4.0,.,70.3*,64.0*
CCOC(=O)C(=Cc1cc(=O)c(OC)co1)C(=O)OCC,40.7*,-2.2,.,-1.8,.,67.4*,57.9*
O=C(N/N=C/c1cn(-c2ccccc2)nc1-c1cccs1)c1ccccc1F,13.6,-1.2,.,-2.4,.,.,.
Cc1cc(/C=N/n2cnnc2)c(C)n1-c1ccc(OCc2ccc(Cl)cc2)cc1,44.6*,0.7,76.7*,1.9,-6.8,40.2*,18.6
Cc1ccc(-n2c(-c3ccc(Br)cc3)c[n+]3c2CCc2ccc4cccnc4c2-3)cc1,58.7*,1.1,87.5*,.,-6.2,30.9*,61.3*
CC1=C/C(=N\OS(=O)(=O)c2ccccc2)C(C)=CC1=O,63.4*,-3.3,97.9*,3.4,-4.3,74.3*,35.5*
O=C(COC(=O)c1ccc(CO)cc1)NCc1cccs1,6.4,-0.7,.,-0.8,.,.,.
Cc1csc(NC(=O)c2cc(-c3ccccc3)nc3ccccc23)n1,-1.3,-1.7,.,-7.9,.,.,.
Nn1cnnc1N/N=C/c1cc(Br)cc(Br)c1O,31.2*,-3.8,-9.9,-1.9,-0.6,7.8,0.5
O=C(/C=C/c1ccc(Cl)c([N+](=O)[O-])c1)Nc1ccc(NC(=O)c2ccco2)cc1,32.7*,-0.9,.,-12.5,.,17.8,1.9
c1ccc(-c2ncnc3cc4n(c23)CCC4)cc1,7.0,-0.3,-26.2,.,-4.5,.,.
c1ccc2c(c1)OCC(CNc1ncnc3sccc13)O2 (configuration not stated),42.3*,0.0,.,-4.8,.,54.2*,11.3
Cc1cccc(S(=O)(=O)C(C#N)c2nc3ccccc3nc2N2CC(C)OC(C)C2)c1 (configuration not stated),28.4*,-0.1,17.2,-1.3,-5.6,1.9,-1.0
O=C1c2ccccc2S(=O)(=O)N1CC1CC(c2ccccc2)=NO1 (configuration not stated),-2.8,-0.1,-11.3,-0.8,-4.1,.,.
O=c1c(Cl)c(Cl)cnn1-c1ccccc1,88.3*,-3.0,.,6.6,.,91.6*,77.6*
O=c1c(Cl)c(N/N=C/c2ccc(Cl)cc2)cnn1-c1ccccc1,-5.4,2.1,.,-8.6,.,.,.
N#C/C(=C\c1cccs1)c1nc2ccccc2[nH]1,32.5*,-1.1,.,-3.0,.,30.2*,8.0
C=CCc1c(OC)ccc2ccc(=O)oc12,0.1,-1.1,-20.0,0.1,-2.2,.,.
Cn1c2c(c(=O)n(C)c1=O)C(C(F)(F)F)(C(F)(F)F)N=C(c1ccc(Cl)cc1)N2,67.8*,-0.9,85.6*,.,-7.9,72.5*,58.0*
CC1=NNC(=O)/C1=C\c1cn(-c2ccccc2)nc1-c1cccs1,31.2*,-0.9,.,3.6,.,-1.7,22.1
O=S(=O)(N/N=C/c1cn(Cc2ccccc2)c2ccccc12)c1ccccc1,-3.5,-4.5,-1.8,0.3,-11.3,.,.
COc1ccccc1CC(=O)N1CCN(c2cccc(C(F)(F)F)c2)CC1,-4.9,-3.4,15.5,-2.8,-5.8,.,.
Cc1ccc(C(=O)NCC(=O)OC(C)C(=O)NCCC2=CCCCC2)cc1C (configuration not stated),-0.8,1.1,.,-7.6,.,.,.
Cc1cc(C(F)(F)F)nn1Cc1n[nH]c(=S)n1-c1ccc(F)cc1,62.8*,-1.2,.,-4.8,.,4.5,5.0
COC(=O)c1c(C)[nH]c(C(=O)/C=C/c2cccc(Cl)c2)c1C,-1.4,0.9,.,-4.3,.,.,.
SMILES,GALR2 antag,GALR2 ag,S1P2 antag,Phagocyt inh,S1P2 ag,GALR2 blk conf,BLA inhib ctr
Cc1ccc(-n2c(Cl)c(Cl)nc(Cl)c2=O)cc1,81.2*,1.6,.,-3.4,.,92.1*,98.6*
CNC(=O)c1cc2c(=O)n3cc(C)ccc3nc2n(Cc2ccco2)c1=N,.,.,.,0.1,.,.,.
CCc1ccc2[nH]c(=O)c(CN(CCN(C)C)C(=O)Nc3ccccc3)cc2c1,27.4*,-1.6,9.1,-1.9,-0.1,4.3,2.1
CC(C)c1ccc(Nc2cnn(C34CC5CC(CC(CC(=O)O)(C5)C3)C4)c(=O)c2Cl)cc1,-9.5,-2.3,-3.9,.,-7.0,.,.
COc1ccccc1CNC(=O)CCS(=O)(=O)c1cccc2nonc12,2.8,-0.7,2.2,1.8,-0.2,.,.
O=c1c(Cl)c(Cl)cnn1Cc1ccccc1Cl,62.6*,2.1,.,-3.8,.,64.4*,60.9*
COc1cc2c(cc1OC)C(C(=O)Nc1ccc3c(c1)OCCO3)C1c3ccccc3CCN1C2=O (configuration not stated),7.7,-3.0,3.1,.,-5.6,.,.
O=C(Nc1nc2ccc(SC(F)F)cc2s1)c1ccc(NS(=O)(=O)c2ccc(F)c(F)c2)cc1,12.5,0.6,.,0.9,.,.,.
Cc1c(C(=O)OCC(=O)NCc2ccc3c(c2)OCO3)cccc1[N+](=O)[O-],8.0,0.8,.,6.6,.,.,.
COCCCN(C(=O)c1ccco1)c1nc(-c2cc(OC)ccc2OC)cs1,84.6*,-0.8,-2.8,-1.1,-1.9,4.8,11.7
N#C/C(=C/c1ccc(N2CCCCC2)o1)c1cccc(F)c1,12.4,-2.7,42.0,-0.7,-4.2,.,.
Cn1nc(C(C)(C)C)cc1C(=O)NCc1ccc(N2CCCC2=O)cc1,44.8*,-1.6,.,-1.3,.,39.3*,8.9
CCC1C/C(=C\c2cccnc2)C(=O)/C(=C/c2cccnc2)C1 (configuration not stated),36.2*,-2.6,.,-4.4,.,45.7*,20.7
COc1ccc(CN2C(=S)NC(C)(C)CC2(C)O)cc1 (configuration not stated),0.6,-0.4,.,-1.1,.,.,.
Cc1ccc(S(=O)(=O)/N=C2/C=C(Sc3ncn[nH]3)C(=O)c3ccccc32)c(C)c1,27.1*,-1.1,.,-7.0,.,15.6,26.7
Cc1nn(CCC(N)=S)c2nc(-c3cccs3)cc(C(F)(F)F)c12,-4.1,2.0,.,-7.6,.,.,.
COc1ccc2cc(C(=O)NCCO)sc(=O)c2c1OC,2.6,-2.2,7.3,.,-3.9,.,.
CCN(CC)CC(=O)N1c2ccccc2Sc2ccc(Cl)cc21,28.8*,-0.9,8.0,.,-6.2,16.0,6.9
CCC(=O)c1cc2c(C)cc(=O)oc2c(C)c1OC(C)=O,2.1,1.1,.,-1.5,.,.,.
Cc1ccc(OCc2ccc(C(=O)O)o2)c([N+](=O)[O-])c1,6.5,-0.3,.,-5.7,.,.,.
NC(=O)C1CCN(C2=C(Cl)C(=O)c3ccccc3C2=O)CC1,34.2*,0.1,45.1,.,-6.8,49.8*,36.5*
CC(=O)c1c(C)nc(-c2ccc(Cl)cc2)nc1N=CN(C)C,31.4*,-3.0,-5.2,-0.1,-4.3,20.0,11.5
O=C(COC(=O)C1CCN(/C=C/C(=O)C(F)(F)F)CC1)Nc1cccc(F)c1,2.3,-0.5,.,-0.4,.,.,.
